Most compounds without a hit are left out; they make up all but 10% or so of the library.
NS1 function inh: blocks influenza NS1 protein function. AID 2326. Potency, µM (titrated, usually from 46.1 µM). 0.4% of 270,000 active; also: actives are rising curves; nearly all actives have a fitted effect of over 50% in size
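Growth recovery, yeast-based: influenza A NS1 expressed in S. cerevisiae causes slow growth, and suppressors are detected by OD600. The parent strain without NS1 is used as positive control.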
SARS PLpro yeast: inhibitors of SARS-CoV papain-like protease in yeast. S. cerevisiae expressing SARS-CoV PLpro, growth rescue. Potency, µM (doses to about 32.9 µM), usual class: activators. 0.19% of 330,000 active; also: nearly all actives have a fitted effect of over 55% in size
Pf growth 48h: inhibits P. falciparum growth in the first generation, 48 h | P. falciparum luciferase growth in erythrocytes, 48 h | 5.9% of 310,000 active | Potency, µM (doses to about 28.7 µM), usual class: inhibitors; active = well fitted inhibition curve with a large enough effect; inconclusive = small, poorly fitted or top-dose-only effect, or another doubt; inactive = no such curve, though single readings can be large or run the other way
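Cell-based growth assay: transgenic P. falciparum expressing firefly luciferase, cultured in red cells within RPMI 1640 containing 0.5% w/v Albumax, 24 mM bicarbonate and gentamycin. A drop in luciferase activity indicates inhibition.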
Pf growth 96h: inhibits malaria parasite growth, 96 h. P. falciparum luciferase reporter growth, 96 h. Potency, µM (top dose mostly 28.7 µM), hits mostly inhibitors. 6.9% of 320,000 active; active = well fitted inhibition curve with a large enough effect; inconclusive = small, poorly fitted or top-dose-only effect, or another doubt; inactive = no such curve, though single readings can be large or run the other way
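P. falciparum expressing integrated firefly luciferase grown in erythrocytes (2% hematocrit, 0.05% parasitemia final) with compounds for 96 hours at 37 C, 5% CO2. Growth inhibition read as loss of luminescence after adding luciferase detection reagent.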
Each line names hits and unclear results; the compound was inactive in the other large screens. Unless noted, calls follow the shape of the full dose curve.

Cc1ncc(CO)c(/C=N/NC(=S)Nc2ccc(C(C)C)cc2)c1O	Pf growth 48h inconclusive, Pf growth 96h 12µM
O=C(O)C(CCCCN1C(=O)c2ccccc2C1=O)N1C(=O)c2ccccc2C1=O (configuration not stated)	Pf growth 96h 10µM
CCOC(=O)c1sc2nc(N3CCOCC3)c3c(c2c1N)CCN(Cc1ccccc1)C3	Pf growth 48h inconclusive, Pf growth 96h 9.3µM
CC(C)Oc1ccc(C(=O)OCC(=O)NCCNC(=O)COC(=O)c2ccc(OC(C)C)cc2)cc1	Pf growth 48h inconclusive, Pf growth 96h 13µM
CCN(C(=O)COC(=O)c1cc(-c2cccc3ccccc23)nc2ccccc12)C1CCS(=O)(=O)C1 (configuration not stated)	none
NCCSC(c1ccccc1)c1ccccc1	none (no result: SARS PLpro yeast, Pf growth 48h, Pf growth 96h)
COc1ccc(-n2c3c(cc(C(=O)N4CCN(CCO)CC4)c2=O)C(=O)CC(C)(C)C3)cc1	Pf growth 96h 10µM
C/C(=N\NC(=O)CNC(=O)c1ccccc1Br)c1ccco1	none
CCOC(=O)[C@H]1[C@H]2COc3ccc(C)cc3[C@@H]2N2C(=O)c3cc(F)c(F)cc3NC(=O)[C@@]12C	Pf growth 48h 11.7µM, Pf growth 96h inconclusive (no result: NS1 function inh)
O=C(C1CCCC1)N1CCC(CC2CC(c3ccc(Cl)cc3)=NO2)(C(=O)NCC2CCCCC2)CC1 (configuration not stated)	Pf growth 48h inconclusive, Pf growth 96h 1µM
CCCc1nnc(NC(=O)c2cn(CC)c3cc(N4CCN(C)CC4)c(F)cc3c2=O)s1	Pf growth 48h 0.37µM, Pf growth 96h 1.2µM
Cc1c(Cl)cccc1-n1c(SCC(=O)N2CCC(C(=O)O)CC2)nc2ccccc2c1=O	Pf growth 48h inconclusive, Pf growth 96h inconclusive
Cc1ccc(S(=O)(=O)Nc2ccccc2C(N)=O)cc1	Pf growth 96h inconclusive (no result: SARS PLpro yeast)
O=C(NCc1cccnc1)c1cccs1	none
CN(C)S(=O)(=O)c1cccc(NC(=O)c2cccc(S(=O)(=O)N3CCCCCC3)c2)c1	Pf growth 48h 13µM, Pf growth 96h 4.7µM (no result: NS1 function inh)
CC(NC(=O)c1cc2ccccc2oc1=O)c1ccccc1 (configuration not stated)	Pf growth 96h 12µM
CCOC(=O)c1cnc2c(cnn2CC)c1NN=C(C)C	Pf growth 48h inconclusive, Pf growth 96h inconclusive (no result: SARS PLpro yeast)
O=C(Nc1cccc2cccnc12)c1cccc([N+](=O)[O-])c1	none
NC(=O)CS(=O)C[C@H](N)C(=O)O (some centres not stated)	none (no result: SARS PLpro yeast, Pf growth 48h, Pf growth 96h)
COc1ccc(CNC(=O)C2CCC(CNc3c(N4CCC(C)CC4)c(=O)c3=O)CC2)cc1 (configuration not stated)	Pf growth 48h inconclusive
O=C(CSc1nnc2c(n1)[nH]c1ccccc12)NCc1ccccc1F	Pf growth 96h inconclusive
CC(C)n1cc(/C=C2/NC(=O)N(c3cccc(Cl)c3)C2=O)c2ccccc21	Pf growth 48h 8.3µM, Pf growth 96h 9.3µM
COc1ccccc1NS(=O)(=O)c1ccc(C)c(C(=O)NC2CCN(Cc3ccccc3)CC2)c1	Pf growth 48h 10µM, Pf growth 96h inconclusive (no result: NS1 function inh)
CCCCCCCOc1ccc(-c2ccc(C#N)cn2)cc1	Pf growth 96h 6.57µM
Cc1ccc(S(=O)(=O)N2CCN(c3ncnc4sccc34)CC2)cc1C	Pf growth 48h 13.1µM, Pf growth 96h 11.7µM (no result: NS1 function inh)
CCOc1ccc(Br)cc1C1=NN(C(C)=O)C(c2ccc([N+](=O)[O-])s2)O1 (configuration not stated)	Pf growth 48h 9.3µM, Pf growth 96h inconclusive
Cc1ccc(N/N=C/c2ccc(N3CCOCC3)cc2)cc1C	Pf growth 96h 10µM
Nc1ncnc2c1nc(Br)n2C1O[C@H]2COP(=O)(O)O[C@@H]2C1O (some centres not stated)	none (no result: SARS PLpro yeast, Pf growth 48h, Pf growth 96h)
CCN(C(=O)c1cccnc1)c1ccccc1	none (no result: SARS PLpro yeast)
CCOc1cc(/C=N/NC(=O)CN2CCOCC2)ccc1OCc1ccc(Cl)cc1	Pf growth 48h inconclusive, Pf growth 96h 13.1µM
COc1cc2c(cc1OC)CN(CC(=O)Nc1ccc(C)c(S(=O)(=O)N3CCOCC3)c1)CC2	Pf growth 48h inconclusive, Pf growth 96h 12µM
Cn1c(CNC(=O)CNC(=O)c2ccc(C(C)(C)C)cc2)cc(=O)n(C)c1=O	none

High-throughput results as filed in PubChem BioAssay.
